nsP2pro inh = blocks chikungunya virus nsP2 protease peptide cleavage. AID 1964107. Potency, µM (top dose mostly 24.9 µM), for inactives: top-dose activity change, negative = inhibition, usual class: inhibitors. FRET peptide cleavage, nsP2pro, fluorescence 1 h. Q8JUX6. 31,000 tested, 1.1% active; note: nearly all actives have a fitted effect of over 60% in size
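Recombinant nsP2pro (150 nM) was preincubated with compound 15 min at room temperature in 10 mM Tris-HCl pH 8.0, 0.01% Tween 20. Peptide 2 FRET substrate (2.5 uM) was then added and fluorescence read after 1 h. Seven-point series, up to 25 uM.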
CHIKV nsP2 cell = inhibits CHIKV nsP2 protease in cells; Potency, µM (top dose mostly 51.1 µM), without a hit: at the highest dose activity change, negative = inhibition, most hits filed as inhibitors; AID 1964100; 450 tested, 10% active; cell-based CHIKV nsP2 protease reporter assay; shares compounds with nsP2pro inh; note: nearly all actives have a fitted effect of over 70% in size
NSP2 full ctr = inhibits full-length CHIKV NSP2 enzyme. Full-length CHIKV NSP2 protease enzymatic counterscreen. 410 tested, 39% active. Potency, µM (titrated, usually from 50.7 µM), for the others: top-dose activity change, negative = inhibition, hits mostly inhibitors. shares compounds with nsP2pro inh; note: nearly all actives have a fitted effect of over 65% in size
Furin counter = inhibits human furin in a CHIKV nsP2 protease selectivity counterscreen; shares compounds with nsP2pro inh; Recombinant human furin enzymatic counterscreen, fluorogenic substrate; Potency, µM (doses to about 50.6 µM), for the others: top-dose activity change, negative = inhibition, most hits filed as inhibitors; 410 tested, 6% active
Target sequence (P09958 whole entry, looked up): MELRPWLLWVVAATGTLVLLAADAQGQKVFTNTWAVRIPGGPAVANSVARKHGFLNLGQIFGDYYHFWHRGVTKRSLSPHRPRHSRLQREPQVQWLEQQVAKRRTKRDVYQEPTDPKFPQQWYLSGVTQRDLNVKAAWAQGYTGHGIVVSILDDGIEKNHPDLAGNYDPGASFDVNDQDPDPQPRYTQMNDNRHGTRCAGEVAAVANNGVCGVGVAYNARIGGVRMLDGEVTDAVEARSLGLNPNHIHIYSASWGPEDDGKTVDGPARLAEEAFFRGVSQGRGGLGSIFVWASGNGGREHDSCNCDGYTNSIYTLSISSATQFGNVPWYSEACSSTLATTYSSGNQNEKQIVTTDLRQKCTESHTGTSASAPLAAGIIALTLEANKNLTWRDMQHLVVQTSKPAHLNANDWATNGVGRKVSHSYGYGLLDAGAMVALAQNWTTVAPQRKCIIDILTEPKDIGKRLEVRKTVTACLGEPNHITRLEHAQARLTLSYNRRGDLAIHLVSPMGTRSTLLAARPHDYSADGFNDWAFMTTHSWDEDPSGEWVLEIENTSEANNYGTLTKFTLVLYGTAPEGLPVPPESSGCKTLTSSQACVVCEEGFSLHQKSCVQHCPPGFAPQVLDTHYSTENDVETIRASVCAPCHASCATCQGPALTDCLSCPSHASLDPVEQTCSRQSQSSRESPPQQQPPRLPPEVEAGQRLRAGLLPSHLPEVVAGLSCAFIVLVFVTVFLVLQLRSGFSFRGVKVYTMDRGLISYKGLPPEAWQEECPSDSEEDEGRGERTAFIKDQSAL
nsP2 NS23 pep = nsP2pro inhibition on native NS2/3 peptide substrate; shares compounds with nsP2pro inh; Purified CHIKV nsP2 protease, endogenous NS2/3 peptide cleavage; Potency, µM (titrated, usually from 51 µM), for the others: at the highest dose activity change, negative = inhibition, hits mostly inhibitors; 410 tested, 34% active; note: nearly all actives have a fitted effect of over 55% in size
Papain counter = selectivity counter-screen for CHIKV nsP2 protease inhibitors: papain; Potency, µM (doses to about 51 µM), for inactives: top-dose activity change, negative = inhibition, hits mostly inhibitors; shares compounds with nsP2pro inh; 410 tested, 5% active; purified papain protease activity, enzymatic inhibition; AID 1964104
nsP2pro conf qHTS = CHIKV nsP2 protease inhibition, confirmatory qHTS; shares compounds with nsP2pro inh; CHIKV nsP2 protease enzymatic activity, qHTS; Potency, µM (doses to about 25.5 µM), inactives show top-dose activity change, negative = inhibition, usual class: inhibitors; 410 tested, 43% active; note: nearly all actives have a fitted effect of over 75% in size
HCV NS3 4A cs = selectivity counter-screen for CHIKV nsP2 protease inhibitors: HCV NS3/4A | AID 1964106 | 410 tested, 20% active | shares compounds with nsP2pro inh | Potency, µM (highest dose often 50.9 µM), actives largely listed as inhibitors | HCV NS3/4A protease biochemical counterscreen; note: nearly all actives have a fitted effect of over 55% in size
* marks the source's active call; other numbers are inactive results; i = inactive; ? = inconclusive; [ ] = dose if it differs, or a comment. The entries come from a sample that favours hits as a whole. Calls come from the whole dose curve. % is set by controls: 0 for no effect and ±100 for the full control effect; potency is the fitted concentration of half-maximal effect.

SMILES	nsP2pro inh	others
COc1ccc(C2(C(=O)N3CCCC(Cn4c(C)nc5cccnc54)C3)CCCCC2)cc1 (stereo not given)	i
Cc1ccc(-c2cc3n(n2)CCCN(C(=O)c2cc(CN4CCOCC4)on2)C3)o1	1µM*	CHIKV nsP2 cell=-9%;NSP2 full ctr=15µM*;Furin counter=-7%;nsP2 NS23 pep=?;Papain counter=-5%;nsP2pro conf qHTS=7.1µM*;HCV NS3 4A cs=?
O=C([C@H](O)c1ccccc1)N1CCc2onc(-c3cccc4ccccc34)c2C1	i
COc1ccc(CN2CCCC3(C2)CN(C)C(=O)O3)cc1C(=O)O (stereo not given)	-5%
Fc1ccccc1N1CCN(c2ncc3c(n2)CCN(Cc2ccc(Br)s2)C3)CC1	2%
COc1cc(-c2cn(C3CCc4c(F)cccc4N(CC(F)(F)F)C3=O)nn2)ccc1-n1cnc(C)c1 (stereo not given)	98%
O=[N+]([O-])c1cc(S(=O)(=O)Nc2ccc(O)c3ccccc23)ccc1Cl	5µM*	CHIKV nsP2 cell=?;NSP2 full ctr=16µM*;Furin counter=-18%;nsP2 NS23 pep=12µM*;Papain counter=?;nsP2pro conf qHTS=5.7µM*;HCV NS3 4A cs=i
O=C(Nc1ccc(N2CCN(c3ccc(F)cc3)CC2)c(C(=O)O)c1)c1ccccc1F	?	CHIKV nsP2 cell=13%;NSP2 full ctr=4.1µM*;Furin counter=?;nsP2 NS23 pep=13µM*;Papain counter=-5%;nsP2pro conf qHTS=7.1µM*;HCV NS3 4A cs=1.3µM*
O=C(O)/C=C/CCCCCCCO	-3%
COc1ccc2cc3c(NC(=O)c4ccco4)nn(C)c3nc2c1	58%
O=C(Nc1nc(-c2ccccc2)cs1)c1ccncc1NS(=O)(=O)c1cccs1	1%
C=C1/C(=C\C=C2/CCC[C@@]3(C)C2CC[C@@H]3[C@H](C)/C=C\[C@@H](O)C2CC2)C[C@@H](O)C[C@@H]1O (stereo not given in full)	-24%
Cc1cc(C)nc(NC(=S)N2CCN(c3cc(C(F)(F)F)nc4ccc(C(F)(F)F)cc34)CC2)c1	i
Cc1cccc2c(C(=O)O)cc(Cl)nc12	-2%
O=C(O)c1ccc(-c2ccc3ncnc(N4CCOCC4)c3c2)o1	0%
Cc1nc(C2CCN(C(=O)Cc3ccccc3)CCN2C(=O)Cc2ccccc2)n[nH]1 (stereo not given)	?	CHIKV nsP2 cell=1%;NSP2 full ctr=?;Furin counter=-2%;nsP2 NS23 pep=?;Papain counter=-2%;nsP2pro conf qHTS=?;HCV NS3 4A cs=?
Cc1noc([C@@H]2CN(Cc3ccc[nH]3)C[C@H]2CO)n1	i
O=C(Nc1ccc2c(c1)OCCO2)N1CCC(Cc2nc(-c3ccncc3)n[nH]2)C1 (stereo not given)	-9%
Cc1ccnc(NC(=S)N2CCN(c3cccc(C(F)(F)F)c3)C2)c1	4%
O=C(Nc1cccc(C(F)(F)F)c1)c1cc2nc(-c3ccco3)cc(C(F)(F)Cl)n2n1	-2%
Oc1ccc(CCNCCCCCCNCCc2ccccc2)cc1O	-13%
Cc1ccc([S+](=O)([O-])N2CCCC2C(=O)N2CCC3(CC2)CC(=O)Nc2ccccc2O3)cc1 (stereo not given)	-1%
C/C=C/C=C/C(=O)OC1CC/C=C/C(O)C(O)C(CCC)OC1=O (stereo not given)	?	CHIKV nsP2 cell=-1%[33.5 µM];NSP2 full ctr=-2%[33.5 µM];Furin counter=-3%[33.5 µM];nsP2 NS23 pep=-5%[33.5 µM];Papain counter=?;nsP2pro conf qHTS=-20%[16.7 µM];HCV NS3 4A cs=i
C#C[C@]1(O)CC[C@H]2[C@@H]3CCC4=CC(=O)CCC4[C@H]3CC[C@@]21CC (stereo not given in full)	-2%
O=c1oc2c3c(ccc2c2ccccc12)OCN(Cc1ccccc1Cl)C3	1.1µM*	CHIKV nsP2 cell=115%;NSP2 full ctr=-1%;Furin counter=-11%;nsP2 NS23 pep=12µM*;Papain counter=-4%;nsP2pro conf qHTS=4µM*;HCV NS3 4A cs=i
SMILES	nsP2pro inh	others
C/C=C(\C)C(=O)O	1%
O=C1CCC[C@@H]2[C@@H]3CCC[N@+]4([O-])CCC[C@H](CN12)[C@H]34	-11%
O=C(Nc1ccc(Cl)c(-c2nc3cc(Cl)ccc3o2)c1)c1cc([N+](=O)[O-])ccc1N1CCOCC1	-12%
Cc1c(C(=O)Nc2ccc(N3C[C@@H](C)O[C@@H](C)C3)nc2)cccc1-c1ccc(OC(F)(F)F)cc1	?	CHIKV nsP2 cell=-13%;NSP2 full ctr=8%;Furin counter=-8%;nsP2 NS23 pep=10%;Papain counter=-10%;nsP2pro conf qHTS=-4%;HCV NS3 4A cs=i
Cc1ccc(C(=O)/C=C/c2ccccc2)s1	15%
CC(C)(O)C1OC1C1=CC(=O)C2(C)OC2C1O (stereo not given)	9.9µM*	CHIKV nsP2 cell=-6%;NSP2 full ctr=4.6µM*;Furin counter=-4%;nsP2 NS23 pep=?;Papain counter=10µM*;nsP2pro conf qHTS=5µM*;HCV NS3 4A cs=?
CCC(=O)Oc1ccc2c(c1)CC[C@@H]1[C@H]2CC[C@]2(C)[C@@H](OC(=O)CC)CC[C@@H]12	-3%
C[N+]1([O-])[C@H]2CC(OC(=O)C(CO)c3ccccc3)C[C@H]1[C@H]1O[C@H]12 (stereo not given in full)	27%
O=C(Cc1nnc(-c2cc3ccccc3[nH]2)s1)Nc1cc(C(F)(F)F)ccc1Cl	-5%
O=C(Nc1ccnn1C1CCN(Cc2ccc(-c3ccccc3)cc2)CC1)C1CC1	i
COc1ccc(CC(=O)N2C[C@@H]3C[C@H](C2)c2c(-c4ccc(NC(C)=O)cc4)ccc(=O)n2C3)cc1	-5%
Cc1ccc(NC(=O)[C@H]2CCCN(C(=O)c3c(C)cccc3F)[C@H]2c2ccc(NC3CCCC3)cc2)cc1C(F)(F)F	3%
Cc1cccc(C(=O)N2CCC(c3nc(-c4cccn4C)no3)C2)c1 (stereo not given)	i
FC(F)(F)c1cccc(N2CCN(C(=S)Nc3ccccn3)CC2)c1	-8%
Cc1ccnc(NC(=S)N2CCN(c3cccc(C(F)(F)F)n3)CC2)c1	4%
CCN(Cc1cccc2nonc12)CC1CCCN(CCc2cccc(OC)c2)C1 (stereo not given)	i
CCOc1cccc(CN2CCc3c(c(CN(C(C)=O)c4ccccc4)nn3C)C2)c1O	0%
CCOc1ccc(NC(=O)NCC2CCCN2c2ccc(OC)cc2)cc1 (stereo not given)	-2%
OCc1ccc(-c2ccc3ncnc(NCc4nccs4)c3c2)o1	8.9µM*	CHIKV nsP2 cell=?;NSP2 full ctr=10µM*;Furin counter=-13%;nsP2 NS23 pep=21µM*;Papain counter=17%;nsP2pro conf qHTS=?;HCV NS3 4A cs=3.7µM*
Cc1cccc(N2CCN(c3ccc(C(=O)O)cc3NC(=O)c3cccc(Cl)c3)CC2C)c1 (stereo not given)	?	CHIKV nsP2 cell=13%;NSP2 full ctr=0%;Furin counter=-25%;nsP2 NS23 pep=18µM*;Papain counter=?;nsP2pro conf qHTS=8µM*;HCV NS3 4A cs=?
Cc1sc(NC(=O)Cc2ccc3c(c2)OCO3)nc1-c1ccc2c(c1)CCN2C(=O)c1ccccc1Cl	-2%
Cc1ccc(C(c2sc3nc(-c4ccco4)nn3c2O)N2CCOCC2)cc1 (stereo not given)	?	CHIKV nsP2 cell=-14%;NSP2 full ctr=-7%;Furin counter=-9%;nsP2 NS23 pep=1%;Papain counter=-19%;nsP2pro conf qHTS=-23%;HCV NS3 4A cs=i

Screening results as filed in PubChem.
